Consider 9 molecules from PubChem BioAssay (Tox21).

Unmarked numbers belong to inactive results. Inconclusive results are not listed. Activity calls are given as the source filed them. Unless noted, the call rests on the fitted dose curve; in most records, active means well fitted curve in the direction sought with a large enough effect in the repeat runs; inconclusive means weak or mixed curves; inactive means no such curve, though single readings can be large; an effect the other way counts as inactive or inconclusive.

Assay [1] can be described thus: qHTS assay to test for compound auto fluorescence at 535 nm (green) in HEK293 cells (AID 720680).
A short description of assay [2]: qHTS assay to test for compound auto fluorescence at 460 nm (blue) in HEK293 cell free culture (AID 720681). Put shortly: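 Compounds were added to cell-free DMEM with 10% FBS and fluorescence read directly. The blue channel used 405 nm excitation and 460 nm emission, with triamterene as the reference fluorophore.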
Assay [3] in a line: qHTS assay to test for compound auto fluorescence at 535 nm (green) in HEK293 cell free culture (AID 720682). Put shortly:
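Steps: dispense DMEM/10% FBS into empty wells; pin in compound or DMSO; measure fluorescence at 485/535 nm. Values are fluorescein equivalents.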

Assay [4] can be described thus: qHTS assay to test for compound auto fluorescence at 590 nm (red) in HEK293 cell free culture (AID 720683). Summed up:
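Cell-free wells of DMEM with 10% FBS received compound, and intrinsic fluorescence was read at excitation/emission 540/590 nm. Values expressed as equivalence to Rose Bengal sodium.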

A short description of assay [5]: qHTS assay to test for compound auto fluorescence at 590 nm (red) in HepG2 cell free culture (AID 720684). Summed up:
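Compound was pinned into wells holding MEM with 10% FBS and no cells, and red fluorescence was read at Ex/Em 540/590 nm. Signal is expressed as auto fluorescence equivalency relative to Rose Bengal sodium.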

Assay [6] is described as follows: qHTS assay to test for compound auto fluorescence at 460 nm (blue) in HepG2 cell free culture (AID 720685). Summed up: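 Compound (23 nL) or DMSO pinned into cell-free MEM with 10% FBS; blue fluorescence read at 405/460 nm excitation/emission, expressed as auto-fluorescence equivalency to triamterene.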
Assay [7] is described as follows: qHTS assay to test for compound auto fluorescence at 535 nm (green) in HepG2 cell free culture (AID 720686).
Assay [8] is described as follows: qHTS assay to test for compound auto fluorescence at 460 nm (blue) in HepG2 cells (AID 720687). Summed up: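 HepG2 cells in MEM with 10% FBS, attached overnight at 37 C, were exposed to compound or DMSO for 1 hr at 37 C, 5% CO2. Blue fluorescence was read at 405/460 nm, with triamterene as reference fluorophore.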
Assay [9] can be described thus: qHTS assay for identifying genotoxic compounds that show differential cytotoxicity against isogenic chicken DT40 cell lines with known DNA damage response pathways - wild type cell line (AID 743012). Further: nearly all actives have a fitted effect of over 60% in size. Further: potency means the concentration at half of the fitted maximal effect. Put shortly:
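Wild-type DT40 cells (300/well) exposed to compounds for 40 hours at 37 C/5% CO2. Viability read by CellTiter-Glo luminescence after 30 min at room temperature.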

Assay [10] in a line: qHTS assay for identifying genotoxic compounds that show differential cytotoxicity against isogenic chicken DT40 cell lines with known DNA damage response pathways - Rev3 mutant cell line (AID 743014). Further: nearly all actives have a fitted effect of over 55% in size. Further: potency means the concentration at half of the fitted maximal effect.
Assay [11] is described as follows: qHTS assay for identifying genotoxic compounds that show differential cytotoxicity against isogenic chicken DT40 cell lines with known DNA damage response pathways - Rad54/Ku70 mutant cell line (AID 743015). Further: nearly all actives have a fitted effect of over 60% in size. Further: potency means the concentration at half of the fitted maximal effect.
The nature of assay [12]: qHTS assay to identify small molecule antagonists of the androgen receptor (AR) signaling pathway - cell viability counter screen (AID 743033; further: nearly all actives have a fitted effect of over 45% in size; further: potency means the concentration at half of the fitted maximal effect).
The target in assay [13] is Androgen receptor (Homo sapiens) (UniProt P10275). Nature of the assay: qHTS assay to identify small molecule antagonists of the androgen receptor (AR) signaling pathway (AID 743035; active means well fitted inhibition curve with a large enough effect in the signal ratio in the repeat runs, not every such curve was filed as active; the % refers to the signal ratio). Put shortly: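 HEK293 cells stably carrying UAS-beta-lactamase reporter, 2,000/well, given compounds plus R1881 agonist and incubated 16 h at 37C. LiveBLAzer B/G FRET substrate then added for 2 h at room temperature before fluorescence reading.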

For assay [14] the target is unchanged. Kind of assay: qHTS assay to identify small molecule agonists of the androgen receptor (AR) signaling pathway (AID 743036; active means well fitted activation curve with a large enough effect in the signal ratio in the repeat runs, with a control signal flat, not every such curve was filed as active; the % refers to the signal ratio). Put shortly: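 Reporter line: GeneBLAzer AR-UAS-bla-GripTite (HEK293). Steps: plate cells, 4 h rest, add compounds, 16 h at 37C, add LiveBLAzer B/G substrate, 2 h at RT, read fluorescence.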
The target is the same in assay [15]. Nature of the assay: qHTS assay to identify small molecule agonists of the androgen receptor (AR) signaling pathway using the MDA cell line (AID 743040; further: nearly all actives have a fitted effect of over 20% in size). Put shortly: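 MDA-kb2 breast carcinoma cells carrying MMTV-luciferase (responsive to AR and GR), plated 5 h then treated 16 h with compounds at 37C, 0% CO2. Read-out was ONE-Glo luminescence after 30 min at room temperature.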

Assay [16] can be described thus: qHTS assay to identify small molecule antagonists of the androgen receptor (AR) signaling pathway using the MDA cell line - cell viability counter screen (AID 743041; further: nearly all actives have a fitted effect of over 45% in size; further: potency means the concentration at half of the fitted maximal effect). Summed up:
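MDA-kb2 AR-luc cells (MMTV-luciferase, AR/GR responsive) treated with compounds plus R1881 agonist for 16 h at 37C. CellTiter-Fluor added at 15.5 h; fluorescence read after 30 min in the same wells.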

Assay [17] addresses Androgen receptor (Homo sapiens) (UniProt P10275). Kind of assay: qHTS assay to identify small molecule antagonists of the androgen receptor (AR) signaling pathway using the MDA cell line (AID 743042; further: nearly all actives have a fitted effect of over 55% in size). Put shortly: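 MDA-kb2 breast carcinoma cells carrying MMTV-luciferase (AR/GR responsive) were co-treated with compounds and the agonist R1881 for 16 h at 37C. Inhibition read as ONE-Glo luminescence; CellTiter-Fluor fluorescence measured in parallel for cytotoxicity.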

Assay [18] has as its target Glucocorticoid receptor (Homo sapiens) (UniProt P04150). Kind of assay: qHTS assay to identify small molecule agonists of the glucocorticoid receptor (GR) signaling pathway (AID 720691; active means well fitted activation curve with a large enough effect in the signal ratio in the repeat runs, not every such curve was filed as active; the % refers to the signal ratio). Put shortly:
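GR-bla HeLa cells carrying a GRE-driven beta-lactamase reporter, exposed to compounds for 18 h at 37 C. Reporter activation read as fluorescence after 2 h with LiveBLAzer B/G FRET substrate at room temperature.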

The target is the same in assay [19]. Nature of the assay: qHTS assay to identify small molecule antagonists of the glucocorticoid receptor (GR) signaling pathway (AID 720692; active means well fitted inhibition curve with a large enough effect in the signal ratio in the repeat runs, not every such curve was filed as active; the % refers to the signal ratio). Put shortly:
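GR-bla HeLa cells carrying a GRE-driven beta-lactamase reporter received compound after 4 h plating, then dexamethasone (5 nM final). After 18 h at 37C, the FRET substrate was loaded for 2 h at room temperature and fluorescence read.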

Assay [20] is described as follows: qHTS assay to identify small molecule antagonists of the glucocorticoid receptor (GR) signaling pathway - cell viability counter screen (AID 720693). Further: nearly all actives have a fitted effect of over 55% in size.
On the % scale 0 is the no-effect control and ±100 the full control effect.

Chain of Glucocorticoid receptor (Homo sapiens) (P04150 whole entry, looked up): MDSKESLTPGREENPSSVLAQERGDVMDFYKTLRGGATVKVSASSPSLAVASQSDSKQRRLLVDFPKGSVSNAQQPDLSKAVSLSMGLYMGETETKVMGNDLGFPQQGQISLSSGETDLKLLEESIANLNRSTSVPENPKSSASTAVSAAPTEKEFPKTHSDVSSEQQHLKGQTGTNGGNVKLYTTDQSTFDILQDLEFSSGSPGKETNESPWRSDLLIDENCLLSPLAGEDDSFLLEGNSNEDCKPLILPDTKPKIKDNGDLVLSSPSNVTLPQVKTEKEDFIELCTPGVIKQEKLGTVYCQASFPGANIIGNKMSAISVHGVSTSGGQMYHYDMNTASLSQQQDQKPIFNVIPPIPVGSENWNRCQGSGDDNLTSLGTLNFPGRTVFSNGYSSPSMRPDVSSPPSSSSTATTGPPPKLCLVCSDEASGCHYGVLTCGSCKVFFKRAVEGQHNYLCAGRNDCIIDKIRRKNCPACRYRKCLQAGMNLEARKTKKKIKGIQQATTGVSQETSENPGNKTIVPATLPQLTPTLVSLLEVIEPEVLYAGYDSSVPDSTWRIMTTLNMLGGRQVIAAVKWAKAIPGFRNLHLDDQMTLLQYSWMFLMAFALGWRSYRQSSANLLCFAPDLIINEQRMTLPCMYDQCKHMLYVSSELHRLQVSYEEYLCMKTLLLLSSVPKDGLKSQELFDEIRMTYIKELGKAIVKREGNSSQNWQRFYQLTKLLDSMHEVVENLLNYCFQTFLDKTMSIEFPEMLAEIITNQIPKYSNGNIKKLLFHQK
Chain of Androgen receptor (Homo sapiens) (P10275 whole entry, looked up): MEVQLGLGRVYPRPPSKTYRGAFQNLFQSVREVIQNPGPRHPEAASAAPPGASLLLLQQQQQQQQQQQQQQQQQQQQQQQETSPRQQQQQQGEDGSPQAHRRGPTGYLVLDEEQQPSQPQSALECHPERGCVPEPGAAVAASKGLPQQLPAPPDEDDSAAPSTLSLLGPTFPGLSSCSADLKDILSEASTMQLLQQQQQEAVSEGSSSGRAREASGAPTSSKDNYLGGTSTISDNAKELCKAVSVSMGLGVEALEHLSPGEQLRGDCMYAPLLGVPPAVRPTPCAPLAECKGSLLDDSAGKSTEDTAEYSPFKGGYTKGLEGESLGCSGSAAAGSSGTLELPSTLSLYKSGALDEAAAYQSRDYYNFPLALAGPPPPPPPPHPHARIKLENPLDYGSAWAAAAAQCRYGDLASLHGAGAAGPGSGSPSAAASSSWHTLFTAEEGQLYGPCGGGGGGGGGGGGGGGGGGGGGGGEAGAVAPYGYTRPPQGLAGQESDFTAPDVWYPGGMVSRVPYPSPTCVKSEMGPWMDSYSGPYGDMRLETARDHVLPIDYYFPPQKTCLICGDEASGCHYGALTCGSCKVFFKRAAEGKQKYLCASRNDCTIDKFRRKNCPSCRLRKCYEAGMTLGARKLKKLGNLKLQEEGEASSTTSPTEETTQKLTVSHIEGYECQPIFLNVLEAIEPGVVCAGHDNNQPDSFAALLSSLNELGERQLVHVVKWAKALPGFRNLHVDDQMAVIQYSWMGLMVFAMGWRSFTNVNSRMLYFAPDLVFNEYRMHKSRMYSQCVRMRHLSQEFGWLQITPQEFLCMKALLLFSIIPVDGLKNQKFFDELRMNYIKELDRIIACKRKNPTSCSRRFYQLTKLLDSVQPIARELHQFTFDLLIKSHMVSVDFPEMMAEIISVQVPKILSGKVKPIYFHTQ

Take `CC(=O)OCC(=O)NCCCOc1cccc(CN2CCCCC2)c1`: the call in assay [1], in assay [3], in assay [4], in assay [5], in assay [7] and in assay [14] was inactive. In addition, the molecule was classed as inactive in assay [15]. For the same molecule, the Potency result in assay [2], in assay [6], in assay [8], in assay [9], in assay [10] and in [11] was “inactive” throughout. Further, the Potency result in assay [12], in assay [13], in [16] and in assay [17] was “inactive” in each case.

For `Cc1[nH]cnc1CN1CCc2c(c3ccccc3n2C)C1=O`, the outcome in [1], in assay [3], in [4], in assay [5] and in [7] was inactive. The Potency entry in [2], in assay [6], in assay [8], in [9], in assay [10] and in assay [11] was “inactive” each time. In addition, the Potency result in assay [12] and in [16] was “inactive” in each case.

Regarding `C[C@@H]1CC(=O)NN=C1c1ccc(NN=C(C#N)C#N)cc1`, the result in assay [1], in assay [3], in assay [4], in [5], in assay [7] and in [15] was inactive. Further, the Potency entry in assay [2] and in assay [8] was “inactive” in each case. Besides, the Potency in [9] is 18.8 µM (active); in assay [10], 18.8 µM (active); in [11], 21.1 µM (active); in [16], 29.8 µM (active).

For `O=C(CCc1ccc(O)cc1)c1c(O)cc(O)cc1O`, the molecule was called inactive in [1], in assay [3], in [4], in assay [5] and in [7]. In addition, the Potency entry in [2], in assay [6], in assay [8], in assay [16] and in [17] was “inactive” in each case. The Potency in assay [10] was 62.5 µM (active).

`OCCN1CCN(CCCN2c3ccccc3Sc3ccc(Cl)cc32)CC1`: the fluorescence, % of fluorescein in assay [1] is -0.0167% [at 18.6 µM]. The fluorescence, % of fluorescent control was -0.0053% [at 18.6 µM] in [2], 0.0511% [at 18.6 µM] in assay [4], 0.0187% [at 18.6 µM] in [6] and 0.0774% [at 18.6 µM] in assay [8]. Moreover, in assay [3], the activity change is -0.0092% [at 18.6 µM]. In [7], the fluorescence, % of fluorescein control is 0.137% [at 18.6 µM]. The Potency result in assay [18], in [19], in assay [20] and in assay [16] was “inactive” each time. Moreover, the Potency in assay [9] was 3.59 µM (active); in [10], 2.85 µM (active); in assay [11], 4.52 µM (active); in assay [12], 4.56 µM (active).

Regarding `CC(C)(C)C(=O)C(=O)O`, the result in assay [1], in assay [3], in [4] and in assay [7] was inactive. The Potency entry in assay [2], in assay [8], in [18], in [19], in [9] and in [10] was “inactive” each time. For the same molecule, the Potency entry in assay [11], in [12] and in assay [16] was “inactive” in each case.

For the molecule `CC[N+](CC)(CCNC(=O)C(=O)NCC[N+](CC)(CC)Cc1ccccc1Cl)Cc1ccccc1Cl`, the result in [1], in assay [3], in assay [4] and in assay [7] was inactive. The Potency result in assay [2], in assay [6], in assay [8], in assay [9], in assay [10] and in assay [11] was “inactive” each time. Besides, the Potency entry in [16] was “inactive”.

Take `CC1(CN2CCC(n3c(=O)[nH]c4ccccc43)CC2)OCc2ccccc2-n2cccc21` (centres undefined): the outcome in [1], in assay [3], in [4] and in assay [7] was inactive. In addition, the Potency entry in assay [2], in assay [6], in assay [8], in assay [18] and in assay [12] was “inactive” in each case. Also, the values for the Potency in assay [9], in [10] and in assay [11] were 21.1 µM (active), 29.8 µM (active) and 21.1 µM (active), respectively.

As for `Nc1cccc2c1CN(C1CCC(=O)NC1=O)C2=O` (centres undefined), the result in [1], in assay [3], in assay [4] and in assay [7] was inactive. Moreover, the Potency entry in assay [2], in [6], in [8], in assay [18], in assay [19] and in assay [20] was “inactive” in each case. In addition, the Potency result in assay [9], in [10], in [11], in [12] and in assay [16] was “inactive” throughout.
